Measurements published in PubChem BioAssay (Tox21).
Values joined by “and” are separate entries in the source; they are usually repeats but may differ in a detail not shown here. Equal entries are not always repeated. Inconclusive results are not listed. Some compounds were tested as several samples or in several runs, with calls that do not always agree. Active and inactive are the calls of the source. Calls follow the shape of the dose curve; as a rule, active = well fitted cell-killing curve with a large enough effect in the repeat runs; inconclusive = weak or mixed curves; inactive = flat fitted curve, though single readings scatter.

Test: qHTS assay to identify small molecule antagonists of the estrogen related receptor (ERR) signaling pathway from Tox21 library - cell viability counter screen (AID 1224834); also: nearly all actives have a fitted effect of over 30% in size
Conditions: ERR reporter cells viability, CellTiter-Fluor, 17.5 h; series mostly up to 92.4 µM; viability change, negative = cytotoxic: at the top concentration
How it was run: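 Counter screen run in ERR cells (2,000 cells/well): cells pre-incubated 6 h, then treated with compounds for 17.5 h at 37 C. Fluorescence was read 30 min after CellTiter-Fluor addition.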
% is scaled to controls: 0 for no effect and ±100 for the full control effect; potency is read from the fitted curve at half-maximal effect.

| Structure (SMILES) | viability change, negative = cytotoxic | Potency |
| --- | --- | --- |
| C[C@](N)(Cc1ccc(O)cc1)C(=O)O | 1.82% [at 8.39 µM] (inactive) |  |
| C1OCOCO1 | 0.523% (inactive) |  |
| O=C1CCCCCCCCCCCN1 |  | inactive |
| CCOC(=O)CC(C)=O | 3.02% (inactive) |  |
| NC(=O)c1cn(Cc2c(F)cccc2F)nn1 | 5.05% [at 42.5 µM] (inactive) |  |
| O=c1cc(-c2ccccc2)oc2ccccc12 | -15% (inactive) |  |
| CCN(CC)CCNC(=O)c1cc(S(C)(=O)=O)ccc1OC | -0.815% [at 42.5 µM] (inactive) |  |
| OC[C@]1(O)OC[C@@H](O)[C@H](O)[C@@H]1O |  | inactive |
| CCCCC/C=C\CCC=O | -0.305% (inactive) |  |
| C=C1CC[C@H]2C[C@@H]1C2(C)C | 5.7% (inactive) |  |
| CC(=O)OCC(=O)[C@@]1(O)CC[C@H]2[C@@H]3CCC4=CC(=O)CC[C@]4(C)[C@H]3C(=O)C[C@@]21C | 11.4% [at 42.5 µM] (inactive) |  |
| CC(C)(O)C#CC(C)(C)O | 3.12% (inactive) |  |
| COC(=O)[C@@H](N)Cc1ccc(O)c(O)c1 | 2.33% [at 42.5 µM] (inactive) |  |
| CC[N+](C)(C)c1cccc(O)c1 | 1.23% [at 42.5 µM] (inactive) |  |
| CN(C)CCCN1c2ccccc2CCc2ccc(Cl)cc21 |  | 54.5 µM (active) and 23.7 µM (active) |
| CCN1CCC[C@H]1CNC(=O)c1c(O)c(Cl)cc(Cl)c1OC | 7.69% [at 42.5 µM] (inactive) |  |
| CCN(Cc1ccncc1)C(=O)C(CO)c1ccccc1 (stereo not drawn) | 0.652% [at 42.5 µM] (inactive) |  |

| Structure (SMILES) | viability change, negative = cytotoxic | Potency |
| --- | --- | --- |
| COC(=O)C1=C(C)NC(C)=C(C(=O)OC)C1c1ccccc1[N+](=O)[O-] |  | 54.5 µM (active) and inactive |
| Cc1[nH]c(=O)c(C#N)cc1-c1ccc2nccn2c1 | 5.22% [at 42.5 µM] (inactive) |  |
| O=C1NC(=O)[C@@]2(CCOc3ccc(F)cc32)N1 | 2.9% [at 42.5 µM] (inactive) |  |
| Nc1cc(=O)[nH]c(N)n1 | 2.37% [at 42.5 µM] (inactive) |  |
| O=C(O)CN(CCOCCOCCN(CC(=O)O)CC(=O)O)CC(=O)O | 1.46% [at 0.349 µM] (inactive) |  |
| NCCc1cnc[nH]1 | 2.64% [at 42.5 µM] (inactive) |  |
| Brc1c(NC2=NCCN2)ccc2nccnc12 | -1.17% [at 42.5 µM] (inactive) |  |
| Nc1ccc(S(=O)(=O)Nc2ccnn2-c2ccccc2)cc1 | -1.42% [at 19 µM] (inactive) |  |
| O=c1n(CCO)c(=O)n(CCO)c(=O)n1CCO |  | inactive |
| CCn1nc(C(=O)O)c(=O)c2cc3c(cc21)OCO3 | 7.96% [at 42.5 µM] (inactive) |  |
| CCCCOCCOCCOCc1cc2c(cc1CCC)OCO2 |  | inactive |
| CN1CCC(=C2c3ccccc3CC(=O)c3sccc32)CC1 | -0.0143% [at 42.5 µM] (inactive) |  |
| CC(=O)OCC(CCn1cnc2cnc(N)nc21)COC(C)=O | 8.5% [at 42.5 µM] (inactive) |  |
| CCO/C([O-])=N/c1c[n+](N2CCOCC2)no1 | 4.46% [at 42.5 µM] (inactive) |  |
| CCN(CC)CCOCCOC(=O)C1(c2ccccc2)CCCC1 | -8.81% [at 42.5 µM] (inactive) |  |
| COc1ccc(CCN(C)CCCC(C#N)(c2cc(OC)c(OC)c(OC)c2)C(C)C)cc1OC (stereo not drawn) |  | 29.8 µM (active) |
